From PubChem BioAssay (EPA / NIEHS)
Active and inactive are the calls of the source. How the source made its calls: active means hit-call score of the fitted dose curve at least 0.9, where 1 is the maximum; inactive means score below 0.9.

How the values were obtained:
[1] = read-out: Interleukin-8 (IL8), CXCL8 (gene 3576); assay: BSK_3C_IL8: BioMAP Diversity Plus: 3C Assay for Interleukin-8 (IL8) Biomarker Activity (AID 2283020); conditions: primary human endothelial cells (HUVEC); actives raise or lower the signal
Procedure, shortened: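 Human vascular endothelial cells (umbilical vein) in the 3C system; IL-8 level detected by ELISA at 24 h post-dose, with DMSO as baseline.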

[2] = read-out: Monokine induced gamma interferon (MIG), CXCL9 (gene 4283); assay: BSK_3C_MIG: BioMAP Diversity Plus: 3C Assay for Monokine induced gamma interferon (MIG) Biomarker Activity (AID 2283021); conditions: primary human endothelial cells (HUVEC); actives raise or lower the signal;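 on AC50: MIG protein level measured by immunoassay in the treated endothelial cultures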
Procedure, shortened: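 After 24 h of treatment, human umbilical vein endothelial cultures (3C system) had their MIG biomarker level determined by ELISA, with DMSO serving as negative control.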

[3] = BSK_3C_SRB: Viability Assessment in the BioMAP Diversity Plus: 3C Assay (AID 2283023); conditions: primary human endothelial cells (HUVEC);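 further: fitted both ways against DMSO so a hit may be signal rise or drop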
Procedure, shortened: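 Primary human umbilical vein endothelial cells in the 3C system were read 24 h after compound dosing. Total protein was stained with 0.1% sulforhodamine B after 10% TCA fixation and read at 560 nm, with bidirectional fitting against DMSO as baseline.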

[4] = read-out: Matrix Metallopeptidase 1 (MMP1), MMP1 (gene 4312); assay: BSK_BE3C_MMP1: BioMAP Diversity Plus: BE3C Assay for Matrix Metallopeptidase 1 (MMP1) Biomarker Activity (AID 2283024); conditions: primary human bronchial epithelial cells; actives raise or lower the signal
Procedure, shortened: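 Dose cells, wait 24 h, run MMP1 ELISA; cells are human bronchial epithelial primaries. Both increases and decreases relative to DMSO counted.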

[5] = BSK_3C_Vis: BioMAP Diversity Plus: 3C Assay for Morphology Visualization (AID 2283025); conditions: primary human endothelial cells (HUVEC);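 further: fitted both ways so gain or loss versus DMSO counts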;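 on AC50: light microscopy image of cell morphology used as background control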
Procedure, shortened: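 Endothelial cells from human umbilical vein were treated with test chemicals for 24 h and inspected by light microscopy for changes in cell conformation.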

[6] = read-out: Pselectin, SELP (gene 6403); assay: BSK_4H_Pselectin: BioMAP Diversity Plus: 4H Assay for Pselectin Biomarker Activity (AID 2283026); conditions: primary human endothelial cells (HUVEC); actives raise or lower the signal
Procedure, shortened: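 Human vascular endothelium from umbilical vein; P-selectin measured by ELISA at 24 h post-dose, with cytotoxicity checked by sulforhodamine B total-protein staining in parallel cultures (0.1% SRB after 10% TCA fixation, read at 560 nm).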

[7] = BSK_4H_SRB: Viability Assessment in the BioMAP Diversity Plus: 4H Assay (AID 2283027); conditions: primary human endothelial cells (HUVEC);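 further: cells exposed to compound for 24 h before staining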;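 on AC50: curves fitted both ways versus DMSO so AC50 may be loss or gain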
Procedure, shortened: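 Absorbance at 560 nm of SRB-stained total protein served as the viability read-out in confluent primary human umbilical vein endothelium 24 h after chemical treatment. Curves were fitted bidirectionally against DMSO as negative control.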

[8] = BSK_BE3C_SRB: Viability Assessment in the BioMAP Diversity Plus: BE3C Assay (AID 2283028); conditions: primary human bronchial epithelial cells
Procedure, shortened: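 Human primary bronchial epithelial cells were exposed to test chemicals for 24 h. Total protein in parallel cultures was then measured by staining with 0.1% sulforhodamine B after 10% TCA fixation, with absorbance read at 560 nm. Activity was fitted bidirectionally against DMSO.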

[9] = read-out: Thrombomodulin, THBD (gene 7056); assay: BSK_3C_Thrombomodulin: BioMAP Diversity Plus: 3C Assay for Thrombomodulin Biomarker Activity (AID 2283029); conditions: primary human endothelial cells (HUVEC); actives raise or lower the signal
Procedure, shortened: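 Thrombomodulin ELISA, human primary HUVEC, 24 h post-dose; data fitted in both directions relative to DMSO.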

[10] = read-out: Urokinase-type plasminogen activator receptor (uPAR), PLAUR (gene 5329); assay: BSK_4H_uPAR: BioMAP Diversity Plus: 4H Assay for Urokinase-type plasminogen activator receptor (uPAR) Biomarker Activity (AID 2283030); conditions: primary human endothelial cells (HUVEC); actives raise or lower the signal
Procedure, shortened: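 Primary human umbilical vein endothelial cells were exposed to chemical for 24 h before cell-surface uPAR was quantified by ELISA. Activity was fitted bidirectionally against the DMSO negative control baseline.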

[11] = read-out: Vascular endothelial growth factor receptor 2 (Homo sapiens) (UniProt P35968); assay: BSK_4H_VEGFRII: BioMAP Diversity Plus: 4H Assay for Vascular endothelial growth factor receptor 2 (VEGFR2) Biomarker Activity (AID 2283031); conditions: primary human endothelial cells (HUVEC); actives raise or lower the signal
Procedure, shortened: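 Primary human umbilical vein endothelial cells in the BioMAP 4H system were dosed with test chemical, and 24 h later VEGFRII was measured by ELISA. Activity was fitted bidirectionally against DMSO as negative control and baseline.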

[12] = read-out: Human Leukocyte Antigen - DR isotype (HLADR), HLA-DRA (gene 3122); assay: BSK_BE3C_HLADR: BioMAP Diversity Plus: BE3C Assay for Human Leukocyte Antigen - DR isotype (HLADR) Biomarker Activity (AID 2283032); conditions: primary human bronchial epithelial cells; actives raise or lower the signal
Procedure, shortened: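 Signal came from an ELISA for HLA-DR in human bronchial epithelial primary cells harvested 24 h after treatment; gain- and loss-of-signal fitting used DMSO controls as reference.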

[13] = read-out: Vascular cell adhesion molecule 1 (VCAM1), VCAM1 (gene 7412); assay: BSK_4H_VCAM1: BioMAP Diversity Plus: 4H Assay for Vascular cell adhesion molecule 1 (VCAM1) Biomarker Activity (AID 2283033); conditions: primary human endothelial cells (HUVEC); actives raise or lower the signal;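 on outcome: cell-surface VCAM-1 protein measured by ELISA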
Procedure, shortened: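 Endpoint derived from bidirectional fitting against DMSO controls of VCAM-1 ELISA signal in umbilical vein endothelial cells sampled at 24 h following treatment.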

[14] = read-out: Interferon-gamma inducible Protein 10 (IP10), CXCL10 (gene 3627); assay: BSK_BE3C_IP10: BioMAP Diversity Plus: BE3C Assay for Interferon-gamma inducible Protein 10 (IP10) Biomarker Activity (AID 2283034); conditions: primary human bronchial epithelial cells; actives raise or lower the signal
Procedure, shortened: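 Using primary human bronchial epithelial cultures, the assay captures IP-10 by ELISA one day (24 h) after exposure. Parallel SRB staining of total protein flags overt cytotoxicity. Fits run bidirectionally relative to DMSO.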

[15] = read-out: Monokine induced gamma interferon (MIG), CXCL9 (gene 4283); assay: BSK_BE3C_MIG: BioMAP Diversity Plus: BE3C Assay for Monokine induced gamma interferon (MIG) Biomarker Activity (AID 2283035); conditions: primary human bronchial epithelial cells; actives raise or lower the signal;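 further: MIG protein measured by ELISA in BE3C cultures after 24 h of dosing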
Procedure, shortened: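 MIG level was determined by ELISA after 24 h chemical treatment of primary human bronchial epithelial cells. Values were fitted bidirectionally with DMSO as the negative control and activity baseline.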

[16] = read-out: Transforming growth factor beta 1 (TGFb1), TGFB1 (gene 7040); assay: BSK_BE3C_TGFb1: BioMAP Diversity Plus: BE3C Assay for Transforming growth factor beta 1 (TGFb1) Biomarker Activity (AID 2283036;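 further: TGF-b1 protein level measured by ELISA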); conditions: primary human bronchial epithelial cells; actives raise or lower the signal
Procedure, shortened: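 In this human primary bronchial epithelial system, an ELISA quantified TGF-b1 one day after dosing. Endpoint changes in either direction were fitted relative to DMSO.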

[17] = read-out: Plasminogen activator inhibitor-1 (PAI1), SERPINE1 (gene 5054); assay: BSK_BE3C_PAI1: BioMAP Diversity Plus: BE3C Assay for Plasminogen activator inhibitor-1 (PAI1) Biomarker Activity (AID 2283037); conditions: primary human bronchial epithelial cells; actives raise or lower the signal
Procedure, shortened: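 PAI-1 biomarker levels in treated human bronchial epithelial cells are determined by ELISA at 24 h. Both increases and decreases relative to DMSO are fitted.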

[18] = read-out: urokinase plasminogen activator (uPA), PLAU (gene 5328); assay: BSK_BE3C_uPA: BioMAP Diversity Plus: BE3C Assay for urokinase plasminogen activator (uPA) Biomarker Activity (AID 2283038); conditions: primary human bronchial epithelial cells; actives raise or lower the signal;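 further: uPA protein level quantified by ELISA in cell cultures; uPA read one day after compound addition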
Procedure, shortened: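 Human primary bronchial epithelial cells were exposed to chemical for 24 h, then uPA levels were measured by ELISA. Responses were fitted bidirectionally against DMSO as negative control and baseline. Parallel SRB staining of total protein gauged overt cytotoxicity.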

[19] = read-out: Urokinase-type plasminogen activator receptor (uPAR), PLAUR (gene 5329); assay: BSK_BE3C_uPAR: BioMAP Diversity Plus: BE3C Assay for Urokinase-type plasminogen activator receptor (uPAR) Biomarker Activity (AID 2283039); conditions: primary human bronchial epithelial cells; actives raise or lower the signal;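 further: cells exposed to compound for one day before measurement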
Procedure, shortened: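 A uPAR ELISA serves as the readout, taken 24 h after treating primary human bronchial epithelial cells. Responses in either direction are fitted against DMSO, which defines baseline activity.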

NC(N)=O
outcome [1]: inactive | outcome [2]: inactive | outcome [3]: inactive | outcome [4]: inactive | outcome [5]: inactive | outcome [6]: inactive | outcome [7]: inactive | outcome [8]: inactive | outcome [9]: inactive | outcome [10]: inactive | outcome [11]: inactive | outcome [12]: inactive | outcome [13]: inactive | outcome [14]: inactive | outcome [15]: inactive | outcome [16]: inactive | outcome [17]: inactive | outcome [18]: inactive | outcome [19]: inactive

Cn1cc[nH]c1=S
outcome [1]: inactive | outcome [2]: inactive | outcome [3]: inactive | outcome [4]: inactive | outcome [5]: inactive | outcome [6]: inactive | outcome [7]: inactive | outcome [8]: inactive | outcome [9]: inactive | outcome [10]: inactive | outcome [11]: inactive | outcome [12]: inactive | outcome [13]: inactive | outcome [14]: inactive | outcome [15]: inactive | outcome [16]: inactive | outcome [17]: inactive | outcome [18]: inactive | outcome [19]: inactive

CC(=O)c1ccccc1
outcome [1]: inactive | outcome [2]: inactive | outcome [3]: inactive | outcome [4]: inactive | outcome [5]: inactive | outcome [6]: inactive | outcome [7]: inactive | outcome [8]: inactive | outcome [9]: inactive | outcome [10]: inactive | outcome [11]: inactive | outcome [12]: inactive | outcome [13]: inactive | outcome [14]: inactive | outcome [15]: inactive | outcome [16]: inactive | outcome [17]: inactive | outcome [18]: inactive | outcome [19]: inactive

O=C(O)c1ccc2c(c1)nc(C(=O)NC1CCN(C3CC3)CC1)n2Cc1cc(-c2ccc(Cl)s2)on1
outcome [1]: inactive | outcome [2]: inactive | outcome [3]: inactive | outcome [4]: inactive | outcome [5]: inactive | AC50 [6]: 0.952 µM (active) | outcome [7]: inactive | outcome [8]: inactive | outcome [9]: inactive | AC50 [10]: 0.0541 µM (active) | outcome [11]: inactive | outcome [12]: inactive | outcome [13]: inactive | outcome [14]: inactive | outcome [15]: inactive | outcome [16]: inactive | outcome [17]: inactive | outcome [18]: inactive | outcome [19]: inactive

CCc1ccc(O)c(C(C)(C)C)c1
AC50 [1]: 30.4 µM (active) | AC50 [2]: 36 µM (active) | AC50 [3]: 31.2 µM (active) | outcome [4]: inactive | AC50 [5]: 39.3 µM (active) | AC50 [6]: 32 µM (active) | AC50 [7]: 32.8 µM (active) | outcome [8]: inactive | outcome [9]: inactive | AC50 [10]: 36.7 µM (active) | outcome [11]: inactive | outcome [12]: inactive | AC50 [13]: 31.1 µM (active) | outcome [14]: inactive | outcome [15]: inactive | outcome [16]: inactive | outcome [17]: inactive | outcome [18]: inactive | outcome [19]: inactive

OCc1ccccc1
outcome [1]: inactive | outcome [2]: inactive | outcome [3]: inactive | outcome [4]: inactive | outcome [5]: inactive | outcome [6]: inactive | outcome [7]: inactive | outcome [8]: inactive | outcome [9]: inactive | outcome [10]: inactive | outcome [11]: inactive | outcome [12]: inactive | outcome [13]: inactive | outcome [14]: inactive | outcome [15]: inactive | outcome [16]: inactive | outcome [17]: inactive | outcome [18]: inactive | outcome [19]: inactive

O=C(O)c1cccc(C(=O)O)c1
outcome [1]: inactive | outcome [2]: inactive | outcome [3]: inactive | outcome [4]: inactive | outcome [5]: inactive | outcome [6]: inactive | outcome [7]: inactive | outcome [8]: inactive | outcome [9]: inactive | outcome [10]: inactive | outcome [11]: inactive | outcome [12]: inactive | outcome [13]: inactive | outcome [14]: inactive | outcome [15]: inactive | outcome [16]: inactive | outcome [17]: inactive | outcome [18]: inactive | outcome [19]: inactive
